Five compounds from PubChem BioAssay can be followed below.

Assay [1] concerns PRMT1 (protein arginine N-methyltransferase 1). Put plainly: small molecules binding arginine methyltransferase PRMT1 – biochemical, small-molecule microarray, 635 nm fluorescence, primary screen (AID 1088).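 Also: binding of Prmt1 protein to compounds spotted on small-molecule microarray slides.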 As to conditions: higher = more signal.
Assay [2] is described as follows: growth effects on S. cerevisiae YJM789 – YJM789 clinical isolate, OD600, 24 h, basal, primary screen (AID 1089).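 Also: growth of clinical yeast isolate S. cerevisiae YJM 789 seeded 1000 cells per well; test concentration not given here.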 The conditions noted are these: higher = more signal, called active from +8 up or from −8 down.
The nature of assay [3]: S. pombe growth modifiers, basal conditions – strain 972, OD600, 24 h, no modulator, primary screen (AID 1090).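 Also: basal condition with compound alone and no growth modifier present; test concentration not given here.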 The conditions noted are these: S. pombe 972 growth, higher = more signal, called active from +8 up or from −8 down.
Assay [4] is described as follows: budding yeast growth modifiers under rapamycin – strain BY4716, OD600, 96 h, primary screen (AID 1091). Also: test concentration not given here. As to conditions: S. cerevisiae BY4716 + rapamycin, higher = more signal, called active from +8 up or from −8 down.
Assay [5] deals with Torsin-1A-interacting protein 2 (Homo sapiens) (UniProt Q8NFQ8). As to the kind of experiment: small molecules binding lysate-expressed LULL1 – cell lysate, human LULL1 lysate, 635/667 nm fluorescence, primary screen (AID 1092).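 Also: probe is lysate of COS7 cells overexpressing human LULL1; score merges per-feature 667 nm fluorescence with signal-to-noise.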 As to conditions: small-molecule microarray, hLULL1 lysate binding, 635 nm fluorescence; higher = more signal.
Sequence of Torsin-1A-interacting protein 2 (Homo sapiens) (Q8NFQ8 whole entry, looked up): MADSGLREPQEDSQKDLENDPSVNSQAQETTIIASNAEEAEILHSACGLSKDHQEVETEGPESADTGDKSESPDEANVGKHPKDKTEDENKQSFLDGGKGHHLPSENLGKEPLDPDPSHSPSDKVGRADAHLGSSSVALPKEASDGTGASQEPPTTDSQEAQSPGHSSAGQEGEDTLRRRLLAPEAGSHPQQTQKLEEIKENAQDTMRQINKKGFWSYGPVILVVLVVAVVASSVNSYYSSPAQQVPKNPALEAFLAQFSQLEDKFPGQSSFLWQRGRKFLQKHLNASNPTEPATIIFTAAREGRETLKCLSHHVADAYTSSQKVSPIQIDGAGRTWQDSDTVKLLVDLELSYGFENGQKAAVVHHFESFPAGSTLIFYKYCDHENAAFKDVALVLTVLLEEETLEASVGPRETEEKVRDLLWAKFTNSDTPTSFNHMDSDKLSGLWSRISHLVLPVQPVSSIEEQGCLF
Assay [6] can be described thus: optical density change of DRC41 E. coli – strain DRC41, OD650, 24 h, E. coli filamentation project, primary screen (AID 1093).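 Also: MC1000 strain lacking acrAB efflux and sulA so SOS filamentation is blocked; test concentration not given here.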 As to conditions: E. coli DRC41 growth, higher = more signal, called active from +8 up or from −8 down.
The nature of assay [7]: probe aLefty2 binding to arrayed compounds – biochemical, biotinylated probe, 635/667 nm fluorescence, primary screen (AID 1094).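 Also: score merges spot fluorescence near 667 nm with spot signal-to-noise ratio.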 As to conditions: small-molecule microarray, higher = more signal.
For assay [8], the system named is Noggin (protein binding on small-molecule microarray). As to the kind of experiment: small molecules binding Noggin protein – biochemical, 635/667 nm fluorescence, primary screen (AID 1095).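 Also: score merges 667 nm feature fluorescence with signal to noise over triplicate slides.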 The conditions noted are these: 635 nm fluorescence, higher = more signal.
In assay [9] the target is Neurogenic locus notch homolog protein 3 (Homo sapiens) (UniProt Q9UM47). As to the kind of experiment: small molecules binding NOTCH3 protein – biochemical, 635/667 nm fluorescence, primary screen (AID 1096). The conditions noted are these: small-molecule microarray, 635 nm fluorescence, higher = more signal.
Sequence of Neurogenic locus notch homolog protein 3 (Homo sapiens) (Q9UM47 whole entry, looked up): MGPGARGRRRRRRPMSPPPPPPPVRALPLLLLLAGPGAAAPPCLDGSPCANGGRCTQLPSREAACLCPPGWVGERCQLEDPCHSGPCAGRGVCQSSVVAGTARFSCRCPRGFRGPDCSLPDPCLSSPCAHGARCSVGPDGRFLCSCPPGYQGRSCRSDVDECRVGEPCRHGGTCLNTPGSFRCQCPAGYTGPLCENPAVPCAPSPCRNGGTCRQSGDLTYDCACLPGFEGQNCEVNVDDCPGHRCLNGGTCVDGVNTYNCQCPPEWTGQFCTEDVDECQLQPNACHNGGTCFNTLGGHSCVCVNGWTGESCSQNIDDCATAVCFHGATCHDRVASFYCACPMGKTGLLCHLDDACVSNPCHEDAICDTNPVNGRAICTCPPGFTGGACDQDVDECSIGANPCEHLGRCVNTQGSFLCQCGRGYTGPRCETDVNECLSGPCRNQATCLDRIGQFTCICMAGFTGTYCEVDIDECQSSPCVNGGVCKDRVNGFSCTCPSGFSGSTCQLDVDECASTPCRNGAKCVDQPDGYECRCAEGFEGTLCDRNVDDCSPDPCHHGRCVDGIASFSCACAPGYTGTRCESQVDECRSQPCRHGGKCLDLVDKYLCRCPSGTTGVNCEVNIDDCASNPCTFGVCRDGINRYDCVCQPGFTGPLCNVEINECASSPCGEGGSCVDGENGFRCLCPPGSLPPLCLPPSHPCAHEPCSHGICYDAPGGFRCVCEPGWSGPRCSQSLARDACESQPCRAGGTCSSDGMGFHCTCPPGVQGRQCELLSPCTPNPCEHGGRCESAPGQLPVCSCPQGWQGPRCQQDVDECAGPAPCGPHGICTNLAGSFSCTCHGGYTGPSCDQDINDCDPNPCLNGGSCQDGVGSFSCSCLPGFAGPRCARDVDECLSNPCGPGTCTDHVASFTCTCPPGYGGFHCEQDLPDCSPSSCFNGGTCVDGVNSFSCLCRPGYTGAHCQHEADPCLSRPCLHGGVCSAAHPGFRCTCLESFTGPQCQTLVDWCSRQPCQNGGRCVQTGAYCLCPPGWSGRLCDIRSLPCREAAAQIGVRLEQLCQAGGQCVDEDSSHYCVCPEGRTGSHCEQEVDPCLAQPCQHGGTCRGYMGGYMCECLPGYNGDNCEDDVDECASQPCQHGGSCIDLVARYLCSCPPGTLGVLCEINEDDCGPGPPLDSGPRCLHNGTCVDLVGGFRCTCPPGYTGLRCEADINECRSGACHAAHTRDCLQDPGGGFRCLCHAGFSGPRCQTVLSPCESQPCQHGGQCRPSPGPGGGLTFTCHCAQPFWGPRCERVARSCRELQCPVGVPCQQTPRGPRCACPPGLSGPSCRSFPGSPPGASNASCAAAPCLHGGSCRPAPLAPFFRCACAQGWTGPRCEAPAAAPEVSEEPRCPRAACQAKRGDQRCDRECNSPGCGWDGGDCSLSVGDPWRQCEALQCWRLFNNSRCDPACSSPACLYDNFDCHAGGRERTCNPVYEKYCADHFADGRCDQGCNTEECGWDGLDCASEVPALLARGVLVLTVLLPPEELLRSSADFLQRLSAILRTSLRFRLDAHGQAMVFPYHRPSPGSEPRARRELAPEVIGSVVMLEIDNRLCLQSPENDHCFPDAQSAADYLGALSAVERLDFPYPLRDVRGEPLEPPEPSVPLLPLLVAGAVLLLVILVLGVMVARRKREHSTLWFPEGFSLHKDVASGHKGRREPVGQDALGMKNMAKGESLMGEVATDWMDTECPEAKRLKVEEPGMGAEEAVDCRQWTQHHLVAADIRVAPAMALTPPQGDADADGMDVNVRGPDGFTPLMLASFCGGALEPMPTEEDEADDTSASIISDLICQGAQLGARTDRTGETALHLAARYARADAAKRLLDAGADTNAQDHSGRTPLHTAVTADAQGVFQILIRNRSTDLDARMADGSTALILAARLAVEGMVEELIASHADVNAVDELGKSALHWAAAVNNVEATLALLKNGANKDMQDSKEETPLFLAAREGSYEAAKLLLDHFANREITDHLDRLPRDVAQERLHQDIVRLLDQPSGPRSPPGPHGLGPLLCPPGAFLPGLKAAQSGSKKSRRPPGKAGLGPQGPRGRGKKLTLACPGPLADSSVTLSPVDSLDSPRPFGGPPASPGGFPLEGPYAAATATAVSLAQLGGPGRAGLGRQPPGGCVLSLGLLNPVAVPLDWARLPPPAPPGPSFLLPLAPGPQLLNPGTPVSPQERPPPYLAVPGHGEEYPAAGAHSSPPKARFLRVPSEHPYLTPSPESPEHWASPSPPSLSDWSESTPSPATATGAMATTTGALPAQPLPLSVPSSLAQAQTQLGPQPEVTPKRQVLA
A short description of assay [10]: probe aEGFR binding to arrayed compounds – biochemical, biotinylated probe, 635/667 nm fluorescence, primary screen (AID 1097).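 Also: probe is a biotinylated anti-EGFR antibody binding compounds printed on slides; score combines fluorescence near 667 nm and signal to noise of each spot.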 The conditions noted are these: small-molecule microarray, higher = more signal.
Assay [11] deals with Plasmodium falciparum Sir2 (PF13_0152, Sir2A). Put plainly: Plasmodium falciparum Sir2A binding compounds – biochemical, small-molecule microarray, 635 nm fluorescence, primary screen (AID 1098).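 Also: score merges spot fluorescence intensity with its signal-to-noise ratio.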 The conditions noted are these: fluorescence 635 nm, higher = more signal.
Assay [12] can be described thus: probe aDKK1 binding to arrayed compounds – biochemical, biotinylated probe, 635/667 nm fluorescence, primary screen (AID 1099).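 Also: score merges 667nm spot fluorescence with signal to noise across triplicate slides; reference of the scale not given here.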 As to conditions: small-molecule microarray, higher = more signal.
Assay [13] is described as follows: probe aCHRDL2 binding to arrayed compounds – biochemical, biotinylated probe, 635/667 nm fluorescence, primary screen (AID 1100). As to conditions: small-molecule microarray, higher = more signal.
The nature of assay [14]: change in splice reporter luminescence, either direction, cell-based, HEK293, spliceosome inhibition project, primary screen (AID 1101).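 Also: HEK293 cells carrying a splicing-competent luciferase reporter gene; test concentration not given here.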 As to conditions: HEK293 splicing luciferase reporter, 24 h, higher = more signal, called active from +8 up or from −8 down.
The target of assay [15] is Fibroblast growth factor 10 (Homo sapiens) (UniProt O15520). Put plainly: compounds binding fibroblast growth factor 10 – biochemical, small-molecule microarray, 635 nm fluorescence, primary screen (AID 1102). The conditions noted are these: FGF10 binding, fluorescence 635 nm, higher = more signal.
Sequence of Fibroblast growth factor 10 (Homo sapiens) (O15520 whole entry, looked up): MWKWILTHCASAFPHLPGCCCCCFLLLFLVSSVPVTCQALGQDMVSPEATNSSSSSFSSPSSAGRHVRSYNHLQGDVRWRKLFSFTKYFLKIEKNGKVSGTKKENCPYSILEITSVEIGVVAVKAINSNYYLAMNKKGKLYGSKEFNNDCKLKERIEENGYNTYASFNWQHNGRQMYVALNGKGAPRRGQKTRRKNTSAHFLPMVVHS
In assay [16] the test system is glycogen synthase kinase-3 (GSK3A per assay name; protocol says GSK3B). Put plainly: compounds binding glycogen synthase kinase-3 – biochemical, small-molecule microarray, 635 nm fluorescence, GSK3A, primary screen (AID 1103). Also: the record names both GSK3A and GSK3B. As to conditions: fluorescence 635 nm, higher = more signal.
For assay [17], the target named is Epidermal growth factor receptor (Homo sapiens) (UniProt P00533). As to the kind of experiment: compounds binding epidermal growth factor receptor – biochemical, small-molecule microarray, 635 nm fluorescence, primary screen (AID 1104).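 Also: score merges 667 nm emission intensity with spot signal to noise over triplicate slides.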 As to conditions: EGFR binding, higher = more signal.
Sequence of Epidermal growth factor receptor (Homo sapiens) (P00533 whole entry, looked up): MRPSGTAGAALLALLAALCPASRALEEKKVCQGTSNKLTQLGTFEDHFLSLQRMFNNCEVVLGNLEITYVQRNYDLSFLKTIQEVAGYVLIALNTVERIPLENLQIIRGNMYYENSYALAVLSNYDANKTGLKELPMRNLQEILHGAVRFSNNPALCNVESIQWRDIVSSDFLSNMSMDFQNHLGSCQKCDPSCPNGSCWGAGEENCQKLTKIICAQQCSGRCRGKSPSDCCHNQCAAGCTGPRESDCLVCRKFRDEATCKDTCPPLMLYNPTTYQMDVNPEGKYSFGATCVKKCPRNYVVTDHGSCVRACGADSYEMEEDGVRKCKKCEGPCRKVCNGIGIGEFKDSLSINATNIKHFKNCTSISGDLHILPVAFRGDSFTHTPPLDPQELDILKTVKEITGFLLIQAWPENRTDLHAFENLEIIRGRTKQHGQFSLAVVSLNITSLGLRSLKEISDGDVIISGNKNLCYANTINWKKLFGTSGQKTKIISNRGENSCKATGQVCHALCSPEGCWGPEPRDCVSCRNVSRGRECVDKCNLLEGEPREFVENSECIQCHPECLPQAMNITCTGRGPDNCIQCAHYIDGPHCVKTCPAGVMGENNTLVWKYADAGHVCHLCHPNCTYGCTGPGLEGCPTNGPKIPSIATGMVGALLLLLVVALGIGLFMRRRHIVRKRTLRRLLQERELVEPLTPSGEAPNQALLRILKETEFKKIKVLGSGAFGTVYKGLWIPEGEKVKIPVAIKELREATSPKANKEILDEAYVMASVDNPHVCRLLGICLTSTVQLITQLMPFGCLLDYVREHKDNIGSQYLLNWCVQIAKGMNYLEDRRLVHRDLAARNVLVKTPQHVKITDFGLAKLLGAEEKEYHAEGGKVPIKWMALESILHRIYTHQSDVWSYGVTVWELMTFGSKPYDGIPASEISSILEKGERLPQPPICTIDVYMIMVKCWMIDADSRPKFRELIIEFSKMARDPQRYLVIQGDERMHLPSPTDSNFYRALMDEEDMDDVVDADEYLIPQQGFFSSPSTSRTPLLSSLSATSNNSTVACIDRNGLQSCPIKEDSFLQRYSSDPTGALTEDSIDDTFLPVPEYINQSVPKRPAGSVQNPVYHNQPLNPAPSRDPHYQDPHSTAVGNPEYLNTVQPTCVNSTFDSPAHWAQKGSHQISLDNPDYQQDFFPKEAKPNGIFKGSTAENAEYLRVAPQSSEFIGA
Assay [18] addresses Follistatin-related protein 3 (Homo sapiens) (UniProt O95633). Put plainly: compounds binding follistatin-related protein 3 – biochemical, small-molecule microarray, 635 nm fluorescence, primary screen (AID 1105).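 Also: score merges emission near 667 nm and signal to noise per printed spot across three slides.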 As to conditions: FSTL3 binding, higher = more signal.
Assay [19] has as its target Dickkopf-related protein 1 (Homo sapiens) (UniProt O94907). As to the kind of experiment: small molecules binding DKK1 protein – biochemical, small-molecule microarray, 635 nm fluorescence scan, primary screen (AID 1106).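 Also: score merges emission near 667 nm with signal to noise over three replicate slides.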 As to conditions: higher = more signal.
Assay [20] deals with Inhibin beta A chain (activin A). As to the kind of experiment: small molecules binding activin A – biochemical, small-molecule microarray, 635 nm fluorescence scan, primary screen (AID 1107).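 Also: mouse activin A protein probed at 4.33 µg/mL on printed slides; score merges bound-protein fluorescence near 667 nm with spot signal-to-noise.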 As to conditions: INHBA, higher = more signal.

SMILES strings stand for the structures. Activity calls are given as the source filed them.

Sequence of Dickkopf-related protein 1 (Homo sapiens) (O94907 whole entry, looked up): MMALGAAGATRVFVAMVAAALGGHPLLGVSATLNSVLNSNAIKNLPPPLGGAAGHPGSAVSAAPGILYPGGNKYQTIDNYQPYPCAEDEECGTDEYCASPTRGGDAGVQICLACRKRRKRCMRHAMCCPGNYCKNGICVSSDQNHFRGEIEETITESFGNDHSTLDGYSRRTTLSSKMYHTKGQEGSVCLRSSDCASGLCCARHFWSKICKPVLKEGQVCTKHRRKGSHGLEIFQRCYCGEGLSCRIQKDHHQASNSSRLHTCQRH
Sequence of Follistatin-related protein 3 (Homo sapiens) (O95633 whole entry, looked up): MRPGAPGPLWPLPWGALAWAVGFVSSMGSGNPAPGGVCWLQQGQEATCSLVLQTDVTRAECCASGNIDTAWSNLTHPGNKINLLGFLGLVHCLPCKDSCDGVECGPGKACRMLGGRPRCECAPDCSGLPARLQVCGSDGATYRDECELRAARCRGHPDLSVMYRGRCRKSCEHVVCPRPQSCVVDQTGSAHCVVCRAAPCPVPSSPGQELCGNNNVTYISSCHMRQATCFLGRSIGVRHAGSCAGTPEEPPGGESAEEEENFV

With `COc1cccc([C@H]2Oc3ccc(OC)cc3C(=NOC[C@@H](O)[C@H]3O[C@@H]4OC(C)(C)O[C@@H]4[C@H]3O)[C@@H]2O)c1`, the composite z-score in assay [1] is 0.775; in assay [5] it was 0.347; in assay [7], -0.0616; in assay [8], 0.449; in assay [9], 0.456; in assay [10], 0.0746. For the same compound, the composite z-score in assay [11] is 0.0732; in [12], -0.389; in assay [13], -0.511; in assay [15], 0.654; in [16], 0.315; in [17] it was 0.35. In addition, the results for the composite z-score in [18], in assay [19] and in assay [20] were 0.492, 0.548 and -0.326, respectively. Moreover, the z-score is -0.797 (inactive) in assay [2]; -2.21 (inactive) in [3]; -1.62 (inactive) in assay [4]; 0.932 (inactive) in [6]; -0.106 (inactive) in [14].

For the compound `CCOC(=O)[C@H](CC(C)C)NC(=O)CCC1CC(OC(=O)NCc2ccc3c(c2)OCO3)CC2(CCCC(COC(=O)NCc3cccc(C(F)(F)F)c3)O2)O1` (stereo not given in full), the composite z-score was 0.312 in assay [1]; 0.851 in [5]; -0.154 in assay [7]; 0.184 in assay [8]; 0.082 in assay [9]; -0.171 in assay [10]. The composite z-score is 0.15 in assay [11]; -0.229 in [12]; -0.031 in [13]; 0.418 in [15]; -0.319 in assay [16]; 0.242 in assay [17]. The composite z-score was 0.395 in assay [18], 0.355 in assay [19] and 0.348 in assay [20]. In addition, the z-score in [2] was 0.518 (inactive); in assay [3], 0.486 (inactive); in assay [4], 1.29 (inactive); in assay [6] it was -0.772 (inactive); in assay [14] it was -0.235 (inactive).

As to `COC(=O)CC=C[C@@H](C)[C@@H](C=NOCC[C@@H]1C=C[C@H](OC(C)=O)[C@@H](COC(C)=O)O1)NS(=O)(=O)c1ccc(C)cc1`, the composite z-score in assay [1] was 0.477; in assay [5] it was -0.0098; in assay [7], 0.135; in [8] it was 0.706; in assay [9] it was -0.213; in assay [10], 0.0511. Further, the composite z-score in assay [11] was 0.133; in assay [12], -0.322; in assay [13], -0.331; in assay [15], -0.183; in [16] it was 0.328; in assay [17], 0.736. Further, the figures for the composite z-score in [18], in assay [19] and in assay [20] were 0.0237, 0.316 and 0.46, respectively. The z-score in [2] was 0.787 (inactive); in assay [3], 0.466 (inactive); in assay [4], -0.448 (inactive); in assay [6], 0.545 (inactive); in assay [14] it was -0.43 (inactive).

With `COc1ccc(O[C@H]2C=C[C@@H](c3ccccc3)O[C@@H]2CON=CC[C@@H]2C=C[C@H](OC(C)=O)[C@@H](COC(C)=O)O2)cc1`, the composite z-score in assay [1] was 0.15; in assay [5] it was 0.22; in assay [7] it was -0.107; in [8] it was 0.691; in [9], -0.22; in assay [10] it was -0.0267. The composite z-score in [11] is 0.277; in assay [12] it was -0.229; in assay [13], 0.0216; in assay [15] it was -0.0104; in assay [16] it was -0.603; in [17], 0.238. In addition, the composite z-score in assay [18] worked out at 0.128; in assay [19], 0.105; in [20], 0.606. The z-score in assay [2] is 0.507 (inactive); in assay [3], 0.722 (inactive); in [4], 0.721 (inactive); in assay [6] it was 0.363 (inactive); in assay [14], 0.731 (inactive).

For the compound `CC(C)(C)N1C(=O)[C@H]2[C@H]3[C@H](O)C=CC(=O)[C@@H]3CC[C@H]2C1=O`, the composite z-score was -0.832 in assay [1]; -0.117 in assay [5]; -0.0258 in assay [7]; 0.891 in [8]; 0.604 in assay [9]; 0.0469 in [10]. For the same compound, the composite z-score in assay [11] was 0.294; in assay [12], -0.407; in assay [13] it was -0.428; in assay [15] it was 0.429; in [16], 0.695; in [17] it was 0.437. The composite z-score in assay [18] was 0.711; in assay [19], 0.715; in [20], -0.214. For the same compound, the z-score in [2] was 0.985 (inactive); in assay [3], 0.632 (inactive); in assay [4] it was 1.12 (inactive); in assay [6] it was 0.208 (inactive); in assay [14] it was -0.128 (inactive).
